According to the supplement of paper PMC6555819:

Key:
Assay in all cases: PBM binding z-score (relative to random genomic background probes); higher = stronger binding; sequences stand for … in GC…GCGATTGACAGCGTAGAATGAAGG
[1] = test system: FXR:RXRa (NR concentration 270 nM, RXRa partner concentration 90 nM)
Procedure, shortened: (§1)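 Probes were double-stranded and carried 34-nt variable regions with direct-repeat seeds, single-nucleotide variants, half-site ablations and random human genomic background sequences, printed on custom Agilent 4×180K protein-binding microarrays. Arrays were incubated 1 h with ligand-free nuclear receptor dimers in PBS pH 7.4, 2% milk, 0.02% Triton X-100, 1 mM DTT, 0.2 mg/mL BSA and 0.4 mg/ml salmon testes DNA. Antibodies against each partner (one per run) detected binding, and scanned fluorescence was regression-normalized. Binding z-scores use the random background probes as reference.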

[2] = test system: LXRa:RXRa (NR concentration 270 nM, RXRa partner concentration 90 nM)
Procedure, shortened: as §1

[3] = test system: LXRa homodimer (NR concentration 270 nM)
Procedure, shortened: as §1

[4] = test system: LXRb:RXRa (NR concentration 270 nM, RXRa partner concentration 90 nM)
Procedure, shortened: as §1

[5] = test system: LXRb homodimer (NR concentration 270 nM)
Procedure, shortened: as §1

[6] = test system: PPARa:RXRa (NR concentration 270 nM, RXRa partner concentration 90 nM)
Procedure, shortened: as §1

[7] = test system: PPARg:RXRa (NR concentration 180 nM, RXRa partner concentration 90 nM)
Procedure, shortened: as §1

[8] = test system: PPARg:RXRa 270nM:90nM, anti-RXR (NR concentration 270 nM, RXRa partner concentration 90 nM)
Procedure, shortened: as §1

[9] = test system: PPARg:RXRa 30nM:10nM, anti-RXR (NR concentration 30 nM, RXRa partner concentration 10 nM)
Procedure, shortened: as §1

[10] = test system: PPARg:RXRa 90nM:30nM, anti-RXR (NR concentration 90 nM, RXRa partner concentration 30 nM)
Procedure, shortened: as §1

[11] = test system: PPARg:RXRa DBDmut IVT, anti-RXR (DBD mutation: RXRa K156A/R161A, NR concentration 270 nM, RXRa partner concentration 90 nM)
Procedure, shortened: as §1

[12] = test system: PPARg:RXRa IVT, anti-PPARg (NR concentration 270 nM, RXRa partner concentration 90 nM)
Procedure, shortened: as §1

[13] = test system: PPARg DBDmut:RXRa IVT, anti-PPARg (DBD mutation: PPARg1 K132A/R137A, NR concentration 270 nM, RXRa partner concentration 90 nM)
Procedure, shortened: as §1

[14] = test system: PPARg DBDmut IVT, anti-PPARg (DBD mutation: PPARg1 K132A/R137A, NR concentration 270 nM)
Procedure, shortened: as §1

[15] = test system: PPARg homodimer (NR concentration 180 nM)
Procedure, shortened: as §1

[16] = test system: PXR:RXRa (NR concentration 270 nM, RXRa partner concentration 90 nM)
Procedure, shortened: as §1

[17] = test system: PXR homodimer (NR concentration 270 nM)
Procedure, shortened: as §1

[18] = test system: RARa:RXR (NR concentration 270 nM, RXRa partner concentration 90 nM)
Procedure, shortened: as §1

[19] = test system: RARa homodimer (NR concentration 270 nM)
Procedure, shortened: as §1

[20] = test system: RARb:RXRa (NR concentration 270 nM, RXRa partner concentration 90 nM)
Procedure, shortened: as §1

Sequence | PBM binding z-score [1] | PBM binding z-score [2] | PBM binding z-score [3] | PBM binding z-score [4] | PBM binding z-score [5] | PBM binding z-score [6] | PBM binding z-score [7] | PBM binding z-score [8] | PBM binding z-score [9] | PBM binding z-score [10] | PBM binding z-score [11] | PBM binding z-score [12] | PBM binding z-score [13] | PBM binding z-score [14] | PBM binding z-score [15] | PBM binding z-score [16] | PBM binding z-score [17] | PBM binding z-score [18] | PBM binding z-score [19] | PBM binding z-score [20]
GCTCGGAGAACAAGGTCAGAGCTTTGTCCGTAGA | 1.25 | 1.41 | -0.275 | 1.11 | -1.02 | 2.37 | 0.176 | 0.774 | -0.425 | 0.29 | 0.447 | 0.471 | -0.968 | -1.78 | 0.759 | 1.73 | -0.538 | 1.79 | -0.831 | 2.86
TCATATAGGTAATACAGGTGATAGTCGGCATCTA | 0.719 | 1 | 0.507 | 0.789 | 0.315 | 1.36 | 1.6 | 2.3 | 3.98 | 3.1 | 4.04 | 3.01 | 1.19 | 2.05 | 1.08 | 0.592 | 0.285 | 0.723 | 1.73 | 0.484
ATCTCTAGGTAAAAGTTCAGTGACTCCCGAGGAT | 1.09 | 2.16 | 1.64 | 1.38 | 0.749 | 4.12 | 8.08 | 8.15 | 8.38 | 8.98 | 2.54 | 3.69 | 1.46 | 1.46 | 1.59 | 2.36 | 1.59 | 1.97 | 0.841 | 2.39
ACTAGTTGGTCAGCTGAGGCCACACACAATTCGG | 0.531 | -0.313 | -0.2 | -0.129 | -0.143 | -0.0104 | 0.761 | -0.157 | -0.382 | -0.207 | 0.674 | 0.964 | 0.862 | 0.728 | 0.0249 | 1.11 | -0.242 | 1 | -0.472 | 1.13
CAAACTAGGTCAAGGGCAAAGTCGGTTTGTGCCA | 3.97 | 3.12 | 0.592 | 2.17 | 0.2 | 5.38 | 9.21 | 8.06 | 6.95 | 8.38 | 8.17 | 8.56 | 2.21 | 2.46 | 3.97 | 2.25 | 0.415 | 2.77 | 0.377 | 4.27
ATCTCTAGGTAACAACTTCAGTGAAAGAGAGGAC | 0.55 | 0.485 | 0.102 | 0.396 | 0.978 | 0.493 | 0.782 | 0.618 | 0.652 | 0.573 | 3.07 | 2.74 | 1.64 | 1.45 | 0.774 | 0.286 | 0.641 | 0.537 | 0.713 | 0.586
AGTCAAAGTACACTAGGTAACGTAAGATTCAGCT | -0.108 | -0.26 | -0.164 | -0.273 | 0.0714 | 0.196 | 1.13 | 0.666 | 0.149 | 0.295 | 1.45 | 2.33 | 0.868 | 0.545 | -0.165 | -0.253 | -0.00521 | -0.109 | 0.688 | 0.988
CGTCAAAGTTCAAGGAAACGTAACAGAAAGCAGC | 5.45 | 5.15 | 1.92 | 2.97 | 0.958 | 4.11 | 3.58 | 4.4 | 1.69 | 3.29 | 0.0711 | 1.12 | 0.307 | 1.1 | 1.84 | 3.45 | 1.73 | 2.73 | 1.33 | 5
CCTTACAGGTCACTGACAGGTTATAGCATTTGGA | 6.15 | 4.93 | 2.19 | 3.88 | 0.942 | 5.23 | 4.78 | 4.44 | 2.1 | 3.27 | 4.62 | 4.34 | 1.33 | 1.38 | 3.27 | 3.86 | 0.606 | 4.73 | 2.15 | 4.67
ATATGTAGGGTAGCTGGGGTCATTCAGACTAGGC | 3.69 | 4.07 | 2.16 | 4.42 | 1.68 | 5.28 | 5.01 | 4.85 | 2.14 | 3.95 | 5.27 | 5.46 | 1.65 | 3.4 | 2.54 | 6.03 | 3.77 | 5.97 | 0.388 | 2.87
ATCGCTAGGTAACCAAGTTCAGTGAATGCCGAAC | -0.315 | 0.156 | -0.0176 | -0.126 | -0.754 | 0.318 | -0.0825 | -0.186 | -0.453 | -0.0897 | -0.05 | 0.465 | -0.411 | -0.436 | -0.86 | 1.57 | 1.12 | 0.267 | -0.716 | 0.753
ATCTCTAGGTAAGACTCAGTTCAGTGCAGAACGC | 0.385 | 0.334 | 0.807 | 0.371 | 0.594 | 0.349 | 0.209 | 0.0288 | 0.281 | 0.195 | 1.92 | 1.08 | 0.985 | 1.26 | 1.53 | 1.14 | 1.56 | 0.346 | 1.16 | 0.33
CCTAGTTGGTCAGGAGGTCACACAGCGGATATGA | 4.26 | 3.54 | 2.17 | 3.55 | 0.887 | 4.36 | 3.51 | 4.15 | 1.76 | 3.56 | 1.92 | 3.62 | 0.997 | 0.401 | 5.93 | 4.51 | 2.55 | 5.39 | 3.77 | 3.81
TGAATGAGGTTATAACATCAGGGAACGTTGCAAA | 1.52 | 1.46 | -0.281 | 1.2 | -0.639 | 2.52 | 1.12 | 1.54 | 0.946 | 1.41 | 0.822 | 1.57 | 1.79 | 0.499 | 0.614 | 0.813 | -0.514 | 1.4 | 0.248 | 1.04
